Source: PubChem BioAssay
Calls of active or inactive are those of the source.

Legend:
[1] = A549 cell viability effects, profiling panel, calcein-AM fluorescence, 48 h, basal (AID 1162); settings: higher = more signal
[2] = adipocyte viability effects, profiling panel, cell-based, 3T3-L1 adipocytes, calcein-AM fluorescence, 48 h, basal (AID 1163); settings: 3T3-L1 adipocytes viability, higher = more signal
[3] = HepG2 cell viability effects, profiling panel, calcein-AM fluorescence, 48 h, basal (AID 1164); settings: higher = more signal
[4] = MM1S cell viability effects, profiling panel, calcein-AM fluorescence, 48 h, basal (AID 1165); settings: higher = more signal;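 note: viability of MM1S multiple myeloma cells under basal unstimulated conditions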
[5] = basal RPMI8226 viability, no added stimulus, profiling panel, cell-based, calcein-AM fluorescence, 48 h, PK04 Diversity Set (AID 1166); settings: RPMI8226 myeloma viability, higher = more signal;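 note: cells grown under basal conditions without added stimulus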
[6] = basal HepG2 mitochondrial membrane potential changes, profiling panel, cell-based, JC-1 fluorescence, 24 h, 100 nL compound (AID 1167); settings: higher = more signal
[7] = basal 3T3-L1 adipocyte mitochondrial potential changes, profiling panel, cell-based, JC-1 fluorescence, 3T3-L1 adipocytes, 24 h, 100 nL compound (AID 1168); settings: JC-1 mitochondrial fluorescence, higher = more signal, called active from +8 up or from −8 down
[8] = basal RPMI8226 mitochondrial membrane potential changes, profiling panel, cell-based, JC-1 fluorescence, 24 h, 100 nL compound (AID 1169); settings: RPMI8226 myeloma, JC-1 mitochondrial potential fluorescence, higher = more signal
[9] = basal MM1S mitochondrial membrane potential changes, profiling panel, cell-based, JC-1 fluorescence, 24 h, 100 nL compound (AID 1170); settings: higher = more signal
[10] = A549 lung cancer cell viability effects, profiling panel, resazurin fluorescence, 24 h, PK04 Diversity Set (AID 1171); settings: higher = more signal, called active from +8 up or from −8 down
Note: test concentration not given here.

Row | SMILES | z-score [1] | z-score [2] | z-score [3] | z-score [4] | z-score [5] | z-score [6] | z-score [7] | z-score [8] | z-score [9] | z-score [10]
1 | C=CCN1C(=O)[C@]2(O[C@H](CCn3cc(CCO)nn3)[C@@H]([Si](C)(C)c3ccc(OC)cc3)[C@@H]2C)c2cc(N3CCOC3=O)ccc21 | 0.0694 | 0.654 | -0.316 | -2.64 | -1.37 | 0.464 | -0.0813 (inactive) | -0.585 | -0.539 | 0.333 (inactive)
2 | C=CCC(OC(C)=O)[C@@H]1[C@@H](N(Cc2cc3ccccc3o2)C(=O)Cc2ccc(F)cc2)c2cc(OCCCO)ccc2N1C(=O)Cc1ccc(OC)cc1 (stereo not given in full) | -0.382 | 0.569 | 0.585 | -0.0962 | 0.228 | 1.16 | -0.0927 (inactive) | 0.774 | -0.208 | 0.331 (inactive)
3 | COC(=O)[C@@H]1CC[C@H](C)[C@@H](c2ccc(C)cc2)N1C(=O)c1ccc(C=NOC[C@@H](O)COCc2ccco2)cc1 | -0.181 | 0.346 | -0.807 | -1.32 | -1.46 | -2.38 | -0.747 (inactive) | 0.304 | -0.352 | -0.45 (inactive)
4 | CC(C)=CCCC(C)=CCON=C1[C@H]2CCn3c(=O)n(Cc4cc5c(cc4Cl)OCO5)c(=O)n3[C@H]2[C@H](O)[C@@H]2O[C@H]12 | -0.305 | 0.123 | 0.42 | -0.918 | -0.497 | -0.298 | -0.992 (inactive) | -0.702 | 1.17 | -0.386 (inactive)
5 | C#CCCCON=C1C[C@@H](O)[C@@H](O)[C@@H]2[C@@H]3C(=O)N(c4cccc(Oc5ccccc5)c4)C(=O)[C@@H]3CC[C@@H]12 | -0.559 | 0.43 | -1.57 | -0.399 | -0.2 | 0.106 | 0.126 (inactive) | -0.56 | 0.835 | -0.248 (inactive)
6 | CC(C)(C)N1C(=O)[C@H]2[C@H]3[C@H](O)[C@H](O)CC(=NOCc4ccccc4)[C@@H]3CC[C@H]2C1=O | 0.366 | 0.218 | 0.586 | -0.0096 | 0.519 | 0.858 | -0.249 (inactive) | 0.701 | -1.01 | -1.58 (inactive)
7 | COc1ccc(CCNC(=O)[C@@H]2c3ccccc3C(=O)N(c3ccc(C)cn3)[C@H]2c2ccc(CO)cc2)cc1 | -0.174 | 0.821 | -0.513 | -0.243 | -0.194 | -0.814 | -0.195 (inactive) | 0.671 | 0.634 | 0.689 (inactive)
8 | CN1C(=O)C2C=CC(C(O)c3ccc(Br)cc3)N(N(c3ccccc3)c3ccccc3)C2C1=O (stereo not given) | 1.78 | -0.658 | 1.37 | 0.0222 | -0.574 | 0.232 | -1.07 (inactive) | 0.343 | -0.654 | -0.335 (inactive)
9 | COc1cccc([C@@H]2Oc3ccc(Br)cc3C(=O)[C@H]2O)c1 | 1.31 | -0.397 | -1.24 | -3.44 | -1.73 | -3.15 | -0.584 (inactive) | -0.0726 | -1.31 | -0.269 (inactive)
10 | O=C1O[C@@H](c2ccccc2)[C@@H](c2ccccc2)N2[C@@H](c3ccc(OCCO)cc3)[C@]3(C(=O)Nc4ccccc43)[C@@H](C(=O)N3CCN(c4ncccn4)CC3)[C@H]12 | -0.47 | -0.888 | 0.834 | -0.138 | 0.229 | -0.679 | 0.339 (inactive) | -0.842 | -0.779 | 0.42 (inactive)
11 | CCCNC(=O)[C@@H]1c2ccccc2C(=O)N(Cc2ccccc2Cl)[C@H]1c1ccc(CO)cc1 | 2.5 | 1.42 | 2.37 | -0.138 | 1.23 | 3.3 | 0.0089 (inactive) | 0.325 | 0.661 | 2.06 (inactive)
12 | CCCC[C@H]1OB(O)C[C@H]2C1=C(C)C[C@H]1C(=O)N(C)C(=O)[C@H]12 | -0.203 | -0.623 | -1.02 | -2.27 | -0.848 | -1.79 | -0.467 (inactive) | 0.391 | 0.203 | -0.794 (inactive)
13 | CO[C@H]1COC(=O)[C@H](C)COC(=O)CC=C[C@@H](C)[C@H](OC)COC(=O)CC=C[C@@H]1C | 0.593 | -0.101 | 0.968 | 0.191 | -0.0736 | 0.69 | 0.0241 (inactive) | 0.405 | 0.601 | 0.239 (inactive)
14 | CN1C(=O)C2C(C1=O)C1C=C(CCCO)C2C(c2ccc(CN3CCCC3)cc2)N1C (stereo not given) | -0.259 | 0.617 | -0.94 | 0.312 | -1.55 | 0.48 | -0.319 (inactive) | -0.667 | 0.287 | -1.1 (inactive)
15 | C#CCCCON=C1C[C@@H](O)[C@@H](O)[C@@H]2[C@@H]3C(=O)N([C@@H](C)c4ccccc4)C(=O)[C@@H]3CC[C@H]12 | -0.858 | -0.0991 | -0.106 | 0.348 | -1.39 | 0.359 | 0.114 (inactive) | 0.234 | -0.53 | -0.0314 (inactive)
16 | COC(=O)CC=C[C@@H](C)[C@H](OC)c1ccccc1Br | 0.408 | -0.662 | 0.99 | -0.154 | -1.15 | 0.845 | -0.288 (inactive) | 0.0131 | -0.515 | -0.0428 (inactive)
